Screening results from PubChem BioAssay.
This is a sample that favours compounds with a hit; in the whole collection about 5% have one here.
SENP8 block-1 = blocks human SENP8 cleavage of Nedd8 substrate; AID 602440; inhibition, % at 20 µM; 360,000 compounds, 0.64% hits; recombinant SENP8, Nedd8 substrate fluorescence; Q96LD8; in the data active = inhibition mostly above about 40%, no sharp cut-off; inactive = mostly below about 27%
SENP7 inh = blocks the human protease SENP7; recombinant SENP7, Z-RLRGG-aminoluciferin luminescence, 40 min; inhibition, % at 5 µM; 330,000 compounds, 1.5% hits; AID 434973;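 active = inhibition above about 50% at the single test dose, limit read from the data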
EBI2 block = EBI2 (human) antagonism. P32249. EBI2 beta-arrestin recruitment, luminescence, 7a,25-OHC stimulated. inhibition, % at 5 µM. 360,000 compounds, 0.81% hits. AID 651636; in the data active = inhibition above about 38%;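 also: enzyme fragment complementation signal reports receptor beta-arrestin coupling in cells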
SENP8 block-2 = inhibitors of human SENP8 protease; inhibition, % at 10 µM; 330,000 compounds, 1.2% hits; purified SENP8, Z-RLRGG-aminoluciferin cleavage, luminescence; AID 2540; Q96LD8; in the data active = inhibition above about 50%
SENP6 inh = SENP6 protease inhibition; inhibition, % at 10 µM; Recombinant SENP6 catalytic domain, aminoluciferin luminescence; Q9GZR1; 330,000 compounds, 1.8% hits;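 active = inhibition above about 50% at the single tested dose, limit read from the data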
Target sequence (Q9GZR1 628-1112 limits assumed): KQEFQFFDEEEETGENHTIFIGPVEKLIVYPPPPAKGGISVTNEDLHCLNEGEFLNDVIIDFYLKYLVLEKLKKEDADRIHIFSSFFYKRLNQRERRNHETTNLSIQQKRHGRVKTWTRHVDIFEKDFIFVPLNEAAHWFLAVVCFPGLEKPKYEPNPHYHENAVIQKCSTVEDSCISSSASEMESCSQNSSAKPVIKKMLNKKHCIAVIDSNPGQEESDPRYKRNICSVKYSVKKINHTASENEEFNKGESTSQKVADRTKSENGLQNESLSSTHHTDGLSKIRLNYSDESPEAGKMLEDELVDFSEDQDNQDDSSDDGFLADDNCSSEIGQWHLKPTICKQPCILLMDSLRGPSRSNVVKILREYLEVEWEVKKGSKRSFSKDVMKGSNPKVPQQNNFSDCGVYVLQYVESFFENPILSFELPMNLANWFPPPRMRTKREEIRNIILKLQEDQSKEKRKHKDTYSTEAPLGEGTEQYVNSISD
AHR act = activates the human aryl hydrocarbon receptor | P35869 | AHR-responsive luciferase reporter cells, luminescence | activation, % at 5 µM | 320,000 compounds, 2.5% hits; in the data active = activation above about 47%
SENP8 confirm = human SENP8 inhibition, confirmed | shares compounds with SENP7 inh | Recombinant SENP8, Z-RLRGG-aminoluciferin luminescence, 60 min | inhibition, % at 12.5 µM | 6,200 compounds, 40% hits;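 active = mean inhibition across replicates above about 50%, limit read from the data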
SENP6 conf = human SENP6 inhibition, confirmed; 6,200 compounds, 58% hits; recombinant SENP6, Z-RLRGG-aminoluciferin luminescence; inhibition, % at 12.5 µM; shares compounds with SENP7 inh
SENP7 conf = human SENP7 inhibition, confirmed; shares compounds with SENP7 inh; recombinant SENP7, Z-RLRGG-aminoluciferin luminescence, 40 min; inhibition, % at 12.5 µM; 6,200 compounds, 69% hits
Casp3 select = caspase-3 inhibition (SENP selectivity assay); shares compounds with SENP7 inh; 6,200 compounds, 60% hits; purified caspase-3, Z-DEVD-aminoluciferin luminescence, 60 min; AID 488918; inhibition, % at 12.5 µM;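 active = mean inhibition above about 50%, limit read from the data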
Luc interf = luminescence interference (SENP counter-screen); inhibition, % at 12.5 µM; shares compounds with SENP7 inh; Pre-incubated SENP8/Z-RLRGG-aminoluciferin, luciferase luminescence interference; AID 488919; 6,200 compounds, 39% hits;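 active = mean inhibition above about 50% when retested at one dose, limit read from the data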
A number is an active result; 0 = inactive; - = no result shown.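 The calls were made as follows, unless noted: active = mean inhibition above about 50% in the one-dose retest (limit read from the data); inactive = the rest.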

SMILES | SENP8 block-1 | SENP7 inh | EBI2 block | SENP8 block-2 | SENP6 inh | AHR act | SENP8 confirm | SENP6 conf | SENP7 conf | Casp3 select | Luc interf
CCNC(=S)N1CCC(C(=O)c2ccc(F)cc2)CC1 | 0 | - | 0 | - | - | - | - | - | - | - | -
Cc1cccc(N=Nc2c(N)n[nH]c2-c2ccc(Cl)cc2)c1 | 0 | 0 | 0 | 0 | 0 | 0 | - | - | - | - | -
COc1ccccc1N1CCN(c2ccc(-c3ccccc3)nn2)CC1 | 0 | 0 | 0 | 95 | 94 | 0 | 79 | 89 | 98 | 90 | 0
Oc1ccccc1C1=Nc2nc3ccccc3n2C(c2ccccc2)C1 (configuration not stated) | 0 | 71 | 0 | 59 | 79 | 0 | 0 | 0 | 0 | 0 | 0
Cc1cc(N2CCOCC2)n2ncc(-c3ccccc3)c2n1 | 0 | 57 | 0 | 0 | 0 | 0 | 55 | 55 | 84 | 63 | 0
COc1ccc2nc(N3CCN(C(=O)c4ccc5ncsc5c4)CC3)sc2c1 | 0 | 0 | 0 | 0 | 0 | 0 | - | - | - | - | -
CC(=O)Nc1ccc(NC(=O)COC(=O)COc2ccc3ccccc3c2)cc1 | 0 | 0 | 0 | 0 | 0 | 0 | - | - | - | - | -
COc1cc(C2C3=C(COC3=O)Oc3cc4c(cc32)OCO4)cc(OC)c1O (configuration not stated) | 0 | - | 0 | - | - | - | - | - | - | - | -
O=C(O)c1ccc(NCCC2=CCCCC2)c([N+](=O)[O-])c1 | 0 | 0 | 0 | 82 | 86 | 0 | 0 | 87 | 97 | 88 | 78
CCn1c(C)c(C2=CCN(S(=O)(=O)c3ccccc3)CC2)c2ccccc21 | 0 | 0 | 0 | 0 | 0 | 0 | - | - | - | - | -
O=C(Nc1ccc2c(c1)OCCO2)c1ccc(Cl)cc1 | 0 | 73 | 0 | 59 | 81 | 0 | 0 | 75 | 92 | 76 | 0
Cc1ccc(NC(=O)CCc2ccc(C)o2)cc1 | 0 | 0 | 0 | 0 | 0 | 0 | - | - | - | - | -
O=c1oc(Nc2ccccc2F)nc2ccccc12 | 0 | 0 | 0 | 54.2 | 76.2 | 0 | 0 | 98.8 | 103.2 | 99.3 | 98.0
Cc1ccc(C2=C/C(=C/c3cccs3)C(=O)O2)cc1 | 0 | 70.8 | 0 | 0 | 74.2 | 0 | 0 | 0 | 0 | 0 | 0
N/C(=N\OC(=O)c1ccc(Br)cc1)c1ccccc1 | 0 | 99.0 | 0 | 94.5 | 93.3 | 0 | 80.8 | 95.6 | 101.8 | 96.6 | 52.9
COc1ccc(Br)cc1/C=N/Nc1cccc(C(=O)O)c1 | 0 | 0 | 0 | 0 | 0 | 0 | - | - | - | - | -
O=C(CSc1nnnn1-c1ccccc1)N1CCc2ccccc2C1 | 0 | 0 | 0 | 0 | 0 | 0 | - | - | - | - | -
N#CCCN(Cc1cccnc1)C(=S)NC(=O)c1ccccc1 | 0 | 0 | 0 | 0 | 0 | 0 | - | - | - | - | -
COc1ccc2oc(-c3ccco3)cc(=O)c2c1 | 0 | 80 | 0 | 61 | 81 | 0 | 0 | 0 | 0 | 55 | 0
Cc1cccc(C(=O)Nc2scc(-c3ccc(Br)cc3)c2C(=O)O)c1 | 0 | 0 | 0 | 72 | 0 | 0 | 0 | 54 | 0 | 0 | 0
CCN(C(=O)CN1C(=O)NC2(CCCc3ccccc32)C1=O)c1ccc(F)cc1 (configuration not stated) | 0 | 0 | 0 | 0 | 0 | 0 | - | - | - | - | -
O=C(O)c1cccc(NC2=C(N3CCOCC3)C(=O)c3ccccc3C2=O)c1 | 58.6 | 0 | 0 | 56.7 | 74.8 | 0 | 68.9 | 80.9 | 59.7 | 64.1 | 0
O=S(=O)(SC1=NCCN1)c1ccccc1 | 0 | - | 0 | - | - | - | - | - | - | - | -
COc1ccccc1C(=O)Nc1ccc2nc3n(c(=O)c2c1)CCCC3 | 0 | 0 | 0 | 0 | 0 | 0 | - | - | - | - | -
N=c1c2cn[nH]c2nc(SCC(=O)c2ccc(Br)cc2)n1-c1ccc(Br)cc1 | 0 | 0 | 0 | 0 | 0 | 0 | - | - | - | - | -
OCCOCCn1c(C(CO)Nc2nc(-c3ccc(Cl)cc3)cs2)nc2ccccc21 (configuration not stated) | 0 | 0 | 0 | 0 | 0 | 0 | - | - | - | - | -
